Experimental findings from paper PMC8769072, “Proteome‐scale mapping of binding sites in the unstructured regions of the human proteome” (Molecular Systems Biology, 2022) are described below.

Chain of KEAP1 321-609, Q14145 (Q14145 321-609): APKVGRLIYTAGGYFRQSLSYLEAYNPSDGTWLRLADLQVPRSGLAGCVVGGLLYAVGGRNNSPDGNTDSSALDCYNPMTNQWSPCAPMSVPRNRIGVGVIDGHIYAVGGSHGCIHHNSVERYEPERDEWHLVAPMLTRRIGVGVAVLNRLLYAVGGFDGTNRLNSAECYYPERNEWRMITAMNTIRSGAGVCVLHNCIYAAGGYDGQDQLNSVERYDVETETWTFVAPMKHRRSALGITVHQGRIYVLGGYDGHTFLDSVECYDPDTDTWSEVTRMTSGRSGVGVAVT
Chain of KPNA4 68-487, O00629 (O00629 68-487): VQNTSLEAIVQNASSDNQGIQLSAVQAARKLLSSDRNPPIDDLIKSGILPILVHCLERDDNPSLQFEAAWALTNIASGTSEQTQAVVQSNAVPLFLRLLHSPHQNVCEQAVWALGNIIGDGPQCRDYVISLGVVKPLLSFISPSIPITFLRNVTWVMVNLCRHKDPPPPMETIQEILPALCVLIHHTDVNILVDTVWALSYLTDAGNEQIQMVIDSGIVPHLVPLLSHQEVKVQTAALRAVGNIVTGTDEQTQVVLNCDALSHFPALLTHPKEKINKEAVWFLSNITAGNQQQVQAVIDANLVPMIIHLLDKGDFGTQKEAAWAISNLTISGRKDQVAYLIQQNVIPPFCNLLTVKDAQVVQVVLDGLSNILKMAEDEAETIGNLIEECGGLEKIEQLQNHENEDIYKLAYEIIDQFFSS

In the case of TAQQLETTTERWLVID [CC2D1A, Q6P1N0], the “selected by phage display” value in the experiment with MAP1LC3A 2-121, Q9H492 is “confidence 3 (active)”.

In the case of PINPSTGELSTSSSSN [MCC, P23508], the “selected by phage display” value with KEAP1 321-609, Q14145 is “confidence 4 (active)”.

Consider ANGWQIISSSSGATPT [SP1, P08047], for which the “selected by phage display” value with MAP1LC3A 2-121, Q9H492 was “confidence 4 (active)”. For the molecule KRPHQEFGISSQGAYL [PDE3B, Q13370], in the experiment with KPNA4 68-487, O00629, the “selected by phage display” value was “confidence 2 (active)”. As to VLASMKNTYEVLDFLG [HIPK3, Q9H422], the “selected by phage display” value in the experiment with MAP1LC3A 2-121, Q9H492 was “confidence 2 (active)”. On the same count and under the same terms, then FPSSGFTDLAEIVSRI [PNPLA6, Q8IY17], with “confidence 3 (active)”. WTDLENSIVSVERMQD [ABCC6, O95255]: the “selected by phage display” value with MAP1LC3A 2-121, Q9H492 is “confidence 3 (active)”; in the experiment with MAP1LC3B 2-119, Q9GZQ8, “confidence 2 (active)”. As for TDTHWTDLTHLIEKLK [TRIM59, Q8IWR1], the “selected by phage display” value with MAP1LC3A 2-121, Q9H492 is “confidence 3 (active)”.

Regarding ESPSVKRMRLSEGWAT [MEF2C, Q06413], the “selected by phage display” value in the experiment with KPNA4 68-487, O00629 was “confidence 2 (active)”. With GPEAASGEWELLRLDS [ESPL1, Q14674], the “selected by phage display” value with MAP1LC3A 2-121, Q9H492 was “confidence 2 (active)”.

Take AIKRGYDDLQTIVPTA [MLX, Q9UH92]: in the experiment with KPNA4 68-487, O00629, the “selected by phage display” value is “confidence 2 (active)”. Still for that read-out and setting: the entry for HEISLKRSYESVEGNI is “confidence 3 (active)”. With DGDTLDSDEFAILDAP [ATG2A, Q2TAZ0], the “selected by phage display” value with MAP1LC3A 2-121, Q9H492 was “confidence 4 (active)”. Take MSSSPVKRQRMESALD [TALDO1, P37837]: the “selected by phage display” value in the experiment with KPNA4 68-487, O00629 is “confidence 3 (active)”. With QVDEVTDLLASFTSLS [ANKRD54, Q6NXT1], in the experiment with MAP1LC3A 2-121, Q9H492, the “selected by phage display” value is “confidence 3 (active)”. Regarding RGGGSVGSDVGQRLPV [KCNT1, Q5JUK3], the “selected by phage display” value with MAP1LC3A 2-121, Q9H492 was “confidence 2 (active)”. Take SPTILGKRSYEQHNGV [MTA1, Q13330]: the “selected by phage display” value with KPNA4 68-487, O00629 is “confidence 2 (active)”. In the case of QGSRQDSWEVVEGLRG [OSBPL3, Q9H4L5], the “selected by phage display” value with MAP1LC3A 2-121, Q9H492 is “confidence 2 (active)”. As to KRPRYDDTVKINSMGG [ZNF318, Q5VUA4], the “selected by phage display” value with KPNA4 68-487, O00629 is “confidence 3 (active)”. For LENNSETGELQPVLPE [TRIM37, O94972], in the experiment with KEAP1 321-609, Q14145, the “selected by phage display” value was “confidence 2 (active)”.

Turning to SLAPVKRTYEQMEFPL [ADNP, Q9H2P0], the “selected by phage display” value in the experiment with KPNA4 68-487, O00629 is “confidence 3 (active)”.

With GWDYGIGGGWDHISVR [TECPR1, Q7Z6L1], the “selected by phage display” value with MAP1LC3A 2-121, Q9H492 is “confidence 2 (active)”. For WRDMTTITEDEISKLR [CACTIN, Q8WUQ7], in the experiment with MAP1LC3A 2-121, Q9H492, the “selected by phage display” value was “confidence 2 (active)”. Still for that read-out and setting: the entry for WATIEPAPDAASLLAS [AKAP13, Q12802] is “confidence 3 (active)”.

Consider MVEAGGLLEKWTLLEE [APOBR, Q0VD83], for which, in the experiment with MAP1LC3A 2-121, Q9H492, the “selected by phage display” value is “confidence 4 (active)”.

With WVWLGNEAELLESMGD [TMEM132C, Q8N3T6], the “selected by phage display” value was “confidence 4 (active)” with MAP1LC3A 2-121, Q9H492 and “confidence 3 (active)” with MAP1LC3B 2-119, Q9GZQ8. In the case of YDPVTGEWKSLAKLPE [KLHL24, Q6TFL4], in the experiment with KEAP1 321-609, Q14145, the “selected by phage display” value was “confidence 3 (active)”.

As for ELKRKLEQEQKLVEVL [MKL2, Q9ULH7], the “selected by phage display” value in the experiment with KPNA4 68-487, O00629 was “confidence 3 (active)”. Still for that read-out and setting: the entry for GVKRTYSEVYPGQQYL [ZMIZ2, Q8NF64] is “confidence 3 (active)”; for RGLKRSLSEMEIGMVV [SRF, P11831] it is “confidence 2 (active)”. Take EWQHLDSAQRTPYRDM [ZNF487, B1APH4]: the “selected by phage display” value in the experiment with MAP1LC3A 2-121, Q9H492 was “confidence 2 (active)”.

In the case of AGVKRSAAEMYGSVTE [HNRNPC, P07910], the “selected by phage display” value with KPNA4 68-487, O00629 was “confidence 3 (active)”. Turning to WEDLEARINAENEVPI [CEP170B, Q9Y4F5], in the experiment with MAP1LC3A 2-121, Q9H492, the “selected by phage display” value was “confidence 2 (active)”.

For TENDDFAILFAPKAAM [ATG2B, Q96BY7], the “selected by phage display” value with MAP1LC3A 2-121, Q9H492 was “confidence 3 (active)”.

Turning to PSPETGEAKRSAFVEV [PRDM8, Q9NQV8], the “selected by phage display” value with KEAP1 321-609, Q14145 is “confidence 3 (active)”.

Regarding GWETVEMHPAYTEEEL [NUCB1, Q02818], in the experiment with MAP1LC3A 2-121, Q9H492, the “selected by phage display” value was “confidence 2 (active)”. Regarding YELLTENDMLPNMRIG [JAK2, O60674], the “selected by phage display” value with MAP1LC3A 2-121, Q9H492 is “confidence 2 (active)”; in the experiment with MAP1LC3B 2-119, Q9GZQ8, “confidence 2 (active)”.

TVNEWAHLQEDTNSHI [ANKRD62, A6NC57]: the “selected by phage display” value in the experiment with MAP1LC3A 2-121, Q9H492 is “confidence 4 (active)”. Take LESKRPRLEQVSDSHF: the “selected by phage display” value in the experiment with KPNA4 68-487, O00629 is “confidence 2 (active)”. The same measure, in the same setting: then DHQFPAKRPRLSEPQG [HJURP, Q8NCD3], with “confidence 2 (active)”. Take RQEEKQVLLQADWTLL [ZNF579, Q8NAF0]: in the experiment with MAP1LC3A 2-121, Q9H492, the “selected by phage display” value is “confidence 2 (active)”.

For WEEFESLQKQEVKNLH [PTPN6, P29350], in the experiment with MAP1LC3A 2-121, Q9H492, the “selected by phage display” value was “confidence 2 (active)”. With TDELLRHPVTGEVVER [C6orf132, Q5T0Z8], in the experiment with KEAP1 321-609, Q14145, the “selected by phage display” value is “confidence 4 (active)”. For GKRPYEAIEAGKAFRY [ZNF471, Q9BX82], in the experiment with KPNA4 68-487, O00629, the “selected by phage display” value is “confidence 2 (active)”. On the same count and under the same terms, then ELKRIKTEDGEGIVIA [FOXK2, Q01167], with “confidence 2 (active)”. With FDAVTGEFTGMPEQWA [PAK1, Q13153], in the experiment with KEAP1 321-609, Q14145, the “selected by phage display” value was “confidence 3 (active)”. Regarding DLTESSSMVDGDWTMV [RIC1, Q4ADV7], the “selected by phage display” value is “confidence 4 (active)” in the experiment with MAP1LC3A 2-121, Q9H492 and “confidence 4 (active)” with MAP1LC3B 2-119, Q9GZQ8. As for EDSIEPPHKRLALSSE [DMTF1, Q9Y222], in the experiment with KPNA4 68-487, O00629, the “selected by phage display” value was “confidence 3 (active)”. For the molecule GPDSFTVLGNSMPSVF [BCL9, O00512], the “selected by phage display” value with MAP1LC3A 2-121, Q9H492 was “confidence 4 (active)”; with MAP1LC3B 2-119, Q9GZQ8, “confidence 3 (active)”. In the case of DFTFLRPLSVQQPTAL [PCDHGC5, Q9Y5F6], the “selected by phage display” value in the experiment with MAP1LC3A 2-121, Q9H492 is “confidence 3 (active)”. With LEDSFAHLQLSGDNTA [RNF146, Q9NTX7], in the experiment with MAP1LC3A 2-121, Q9H492, the “selected by phage display” value is “confidence 3 (active)”. Same read-out and setting: the entry for HDDFVMIDFKPAFSKD [ATG13, O75143] is “confidence 3 (active)”. Consider AEQSKRPRLEVGHQGV [EP400, Q96L91], for which the “selected by phage display” value with KPNA4 68-487, O00629 was “confidence 3 (active)”. Regarding SPNREWEVLQPAPHQV, the “selected by phage display” value in the experiment with MAP1LC3A 2-121, Q9H492 is “confidence 3 (active)”.

Take PQALERADGSWAWVVL [SLC16A5, O15375]: the “selected by phage display” value in the experiment with MAP1LC3A 2-121, Q9H492 was “confidence 3 (active)”; in the experiment with MAP1LC3B 2-119, Q9GZQ8, “confidence 3 (active)”. GLKRPASQDFEYLQEE [NRK, Q7Z2Y5]: the “selected by phage display” value with KPNA4 68-487, O00629 is “confidence 2 (active)”. In the case of VLPDALTDGSDVVSDL [CFAP36, Q96G28], the “selected by phage display” value with KEAP1 321-609, Q14145 was “confidence 2 (active)”. As to VHTTSKRPRLDPVLAD [FAM90A22P, A8MWA6], the “selected by phage display” value in the experiment with KPNA4 68-487, O00629 is “confidence 2 (active)”. For the molecule WKRDSSGNKIMHPVSG [NUDT9, Q9BW91], the “selected by phage display” value in the experiment with KPNA4 68-487, O00629 was “confidence 2 (active)”. The same measure, in the same setting: then DLKRRLDSITSSQSSA [KDR, P35968], with “confidence 2 (active)”.

For NLAPSDEESSWTTLSQ [APBB2, Q92870], the “selected by phage display” value with MAP1LC3A 2-121, Q9H492 was “confidence 2 (active)”.
